This note sets out measurements from PubChem BioAssay (NCATS).

For test [1], the target named is Rap guanine nucleotide exchange factor 3 (Homo sapiens) (UniProt O95398). Description: Confirmatory qHTS for agonist of cAMP-regulated guanine nucleotide exchange factor 3 (EPAC1) (AID 1645881).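 Also: EPAC1 catalysed release of BODIPY-GDP from Rap1B seen as fluorescence loss; 100% = effect of cAMP agonist control; nearly all actives have a fitted effect of over 75% in size.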 Background: Quantitative high-throughput screening tests each substance at several concentrations.
Chain of Rap guanine nucleotide exchange factor 3 (Homo sapiens) (O95398 whole entry, looked up): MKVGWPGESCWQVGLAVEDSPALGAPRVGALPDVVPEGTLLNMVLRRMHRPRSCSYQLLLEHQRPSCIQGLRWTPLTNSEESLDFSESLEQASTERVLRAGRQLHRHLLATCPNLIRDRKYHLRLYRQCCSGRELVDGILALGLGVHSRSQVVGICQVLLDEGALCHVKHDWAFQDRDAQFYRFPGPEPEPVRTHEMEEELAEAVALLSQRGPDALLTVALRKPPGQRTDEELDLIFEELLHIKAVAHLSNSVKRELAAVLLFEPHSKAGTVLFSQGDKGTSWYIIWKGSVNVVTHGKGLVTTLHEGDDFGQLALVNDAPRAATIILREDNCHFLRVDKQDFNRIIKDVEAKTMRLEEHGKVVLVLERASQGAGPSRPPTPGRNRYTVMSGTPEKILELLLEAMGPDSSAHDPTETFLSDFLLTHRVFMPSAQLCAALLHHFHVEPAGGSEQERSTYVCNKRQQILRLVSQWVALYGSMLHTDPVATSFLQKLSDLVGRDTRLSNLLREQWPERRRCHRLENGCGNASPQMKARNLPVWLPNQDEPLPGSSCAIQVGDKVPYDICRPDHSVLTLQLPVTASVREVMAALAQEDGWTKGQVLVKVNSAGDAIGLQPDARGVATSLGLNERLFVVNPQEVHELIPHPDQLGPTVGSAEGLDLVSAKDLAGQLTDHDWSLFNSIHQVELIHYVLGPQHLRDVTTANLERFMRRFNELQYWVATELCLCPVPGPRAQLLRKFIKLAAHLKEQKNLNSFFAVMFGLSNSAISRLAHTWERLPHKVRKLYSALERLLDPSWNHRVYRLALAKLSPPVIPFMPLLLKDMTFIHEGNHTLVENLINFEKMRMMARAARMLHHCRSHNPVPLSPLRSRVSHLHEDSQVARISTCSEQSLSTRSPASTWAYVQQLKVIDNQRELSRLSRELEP
Test [2] addresses Rap guanine nucleotide exchange factor 4 (Homo sapiens) (UniProt Q8WZA2). Description: Confirmatory qHTS for agonist of cAMP-regulated guanine nucleotide exchange factor 4 (EPAC2) (AID 1645884).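 Also: nucleotide exchange releases bodipy-GDP from Rap1 and this lowers its fluorescence; % is scaled to controls: 0 for no effect and ±100 for the full control effect; nearly all actives have a fitted effect of over 65% in size.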
The target is the same in test [3]. Description: Confirmatory qHTS for antagonist of cAMP-regulated guanine nucleotide exchange factor 4 (EPAC2) (AID 1645885). Also: nearly all actives have a fitted effect of over 25% in size. Also: potency is read from the fitted curve at half-maximal effect. As to activity change, negative = inhibition: % is scaled to controls: 0 for no effect and ±100 for the full control effect.
In test [4] the target is Rap guanine nucleotide exchange factor 3 (Homo sapiens) (UniProt O95398). Kind of test: Counterscreen qHTS for antagonist of cAMP-regulated guanine nucleotide exchange factor 3 (EPAC1) (AID 1645888).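 Also: fluorescence loss as bound BODIPY-GDP is released from Rap1B; % of control where 0% means no effect.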 An outline of the steps: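 Rap1B–BODIPY-GDP (250 nM) with 50 uM GDP; compounds pin-transferred to 9.74 nM–152 uM final (activator) or from 7.32 nM upwards (inhibitor). Fluorescence Ex/Em 480/540 nm read at 5 and 30 min, then after adding cAMP or buffer, at room temperature.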
(In general: The purpose of a counterscreen is to sort out artefacts and off-target activity.)

Results filed as inconclusive are left out. A number with no mark means an inactive call. Active and inactive are the calls of the source. Calls follow the shape of the dose curve; as a rule, active = well fitted curve in the direction sought with a large enough effect; inconclusive = small, poorly fitted or top-dose-only effect, or another doubt; inactive = no such curve, though single readings can be large; an effect the other way counts as inactive or inconclusive.

Chain of Rap guanine nucleotide exchange factor 4 (Homo sapiens) (Q8WZA2 whole entry, looked up): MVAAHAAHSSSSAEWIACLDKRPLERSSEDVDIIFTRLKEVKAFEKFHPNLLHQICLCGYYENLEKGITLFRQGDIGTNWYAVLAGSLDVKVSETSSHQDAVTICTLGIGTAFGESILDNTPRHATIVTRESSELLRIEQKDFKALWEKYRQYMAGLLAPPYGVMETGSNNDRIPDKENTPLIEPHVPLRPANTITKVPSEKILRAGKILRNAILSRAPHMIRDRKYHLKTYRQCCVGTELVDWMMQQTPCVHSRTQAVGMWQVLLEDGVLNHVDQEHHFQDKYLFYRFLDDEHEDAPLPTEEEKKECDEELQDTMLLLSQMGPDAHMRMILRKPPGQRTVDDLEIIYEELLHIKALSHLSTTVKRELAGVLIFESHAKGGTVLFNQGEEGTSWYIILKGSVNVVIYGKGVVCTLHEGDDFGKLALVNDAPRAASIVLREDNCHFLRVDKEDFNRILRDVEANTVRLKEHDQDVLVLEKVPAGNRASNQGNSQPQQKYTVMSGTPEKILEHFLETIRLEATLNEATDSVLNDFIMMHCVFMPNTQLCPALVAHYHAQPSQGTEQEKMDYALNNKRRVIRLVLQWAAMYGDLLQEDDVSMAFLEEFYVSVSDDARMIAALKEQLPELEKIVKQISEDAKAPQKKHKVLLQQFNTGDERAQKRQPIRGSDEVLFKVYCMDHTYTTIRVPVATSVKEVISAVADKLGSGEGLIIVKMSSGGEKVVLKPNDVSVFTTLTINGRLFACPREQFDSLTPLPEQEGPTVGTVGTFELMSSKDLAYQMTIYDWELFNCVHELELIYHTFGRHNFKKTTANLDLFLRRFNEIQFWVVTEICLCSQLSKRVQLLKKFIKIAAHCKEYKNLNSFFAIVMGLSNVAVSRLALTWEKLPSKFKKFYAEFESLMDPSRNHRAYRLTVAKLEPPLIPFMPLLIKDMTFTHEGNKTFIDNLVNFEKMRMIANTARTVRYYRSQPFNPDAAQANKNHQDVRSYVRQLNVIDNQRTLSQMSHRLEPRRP

For `O=C(NCCCN1CCOCC1)c1ccc2c(c1)N(Cc1cccc(Cl)c1)C(=O)c1ccccc1S2`, the Potency entry in test [1], in test [2], in test [3] and in test [4] was “inactive” each time.
As to `N#CCCN(CCC#N)S(=O)(=O)c1ccc(C(=O)Nc2nnc(C3=COCCO3)o2)cc1`, the Potency entry in test [1], in test [2], in test [3] and in test [4] was “inactive” throughout.
For the molecule `CCc1ccccc1OCC(=O)NCC1COc2ccccc2O1` (centres undefined), the Potency result in test [1], in test [2], in test [3] and in test [4] was “inactive” throughout.
Regarding `Cc1ccc(Nc2nnc(-c3ccc(C)c(S(N)(=O)=O)c3)c3ccccc23)cc1`, the Potency result in test [1], in test [2] and in test [4] was “inactive” in each case. Moreover, the outcome in test [3] is “inactive [at 12.7 µM]”.
Regarding `O=C1CS(=O)(=O)N(Cc2cccc(F)c2)c2ccc(Br)cc21`, the Potency entry in test [1], in test [2], in test [3] and in test [4] was “inactive” each time.
Consider `O=C(N/N=C/c1ccc(O)c(O)c1)c1ccc(CSc2cccc3cccnc23)cc1`, for which the Potency result in test [1] and in test [3] was “inactive” in each case. Moreover, in test [2], the activation was 14.6% [at 17.1 µM, percent relative to cAMP agonist control]. For the same molecule, the activity change, negative = inhibition in test [4] was 41.8% [at 30.8 µM].
On to `COc1cccc(C(=O)Nc2ccc(NC(=O)c3ccco3)c(Cl)c2)c1`, for which the Potency result in test [1] and in test [3] was “inactive” each time. Besides, the activation in test [2] was 0% [at 17.1 µM, percent relative to cAMP agonist control]. In test [4], the activity change, negative = inhibition is -46.5% [at 30.8 µM].
`O=C(CCCn1c(SCC(=O)c2ccc(O)c(O)c2)nc2ccccc2c1=O)NCC1CCCO1` (centres undefined): the Potency result in test [1], in test [2], in test [3] and in test [4] was “inactive” throughout.
`CC(=O)Nc1ccc(N(C(=O)Cn2nnc3ccccc32)C(C(=O)NC2CCCC2)c2ccc(O)c(O)c2)cc1` (centres undefined): the Potency result in test [1], in test [2] and in test [4] was “inactive” throughout. In addition, the Potency in test [3] was 95.3 µM (active).
In the case of `CCN(CCCNC(=O)c1cc2cc3ccc(OC)cc3nc2s1)c1cccc(C)c1`, the Potency entry in test [1], in test [2], in test [3] and in test [4] was “inactive” throughout.
On to `CCOc1ccc(N2C(=O)C3Sc4[nH]c(=O)sc4C(/C=C/c4ccccc4)C3C2=O)cc1` (centres undefined), for which the Potency entry in test [1] and in test [3] was “inactive” throughout. For the same molecule, the activation in test [2] was 4.64% [at 17.1 µM, percent relative to cAMP agonist control]. The activity change, negative = inhibition in test [4] is 18.3% [at 30.8 µM].
On to `O=C1C=C(NS(=O)(=O)c2ccccc2)C(=O)c2ccccc21`, for which the Potency entry in test [1], in test [2], in test [3] and in test [4] was “inactive” throughout.
Turning to `COc1ccc2ccc(C(C)(C(C)=O)C(=O)OC(C)C)cc2c1` (centres undefined), the Potency entry in test [1] and in test [3] was “inactive” throughout. Besides, the activation in test [2] was 5.56% [at 17.1 µM, percent relative to cAMP agonist control]. Further, in test [4], the activity change, negative = inhibition was -29.5% [at 30.8 µM].
As for `O=C(N/N=C/c1coc2ccc(Cl)cc2c1=O)c1cc(O)cc(O)c1`, the Potency entry in test [1], in test [2], in test [3] and in test [4] was “inactive” throughout.
In the case of `CC1(Cc2cc(Cl)ccc2C(F)(F)F)C(=O)Nc2cc(F)ccc21` (centres undefined), the Potency entry in test [1] and in test [3] was “inactive” each time. Besides, the activation in test [2] was 5.2% [at 17.1 µM, percent relative to cAMP agonist control]. Also, the activity change, negative = inhibition in test [4] is -15.8% [at 30.8 µM].
With `CCCC1=C(C(=O)OCC)C(c2ccco2)C(C#N)=C(N)O1` (centres undefined), the Potency entry in test [1] and in test [3] was “inactive” in each case. Moreover, the activation in test [2] is 2.29% [at 17.1 µM, percent relative to cAMP agonist control]. The activity change, negative = inhibition in test [4] was -11% [at 30.8 µM].
Consider `CC(C)(C)C(C(=O)n1cccc1C#N)c1ccccc1` (centres undefined), for which the Potency entry in test [1] and in test [3] was “inactive” in each case. In test [2], the activation is 5.44% [at 17.1 µM, percent relative to cAMP agonist control]. Moreover, in test [4], the activity change, negative = inhibition was 3.86% [at 30.8 µM].
`COc1ccc(Cl)cc1NC(=O)CN(C)C(=O)c1cc(-c2ccncc2)nc2ccccc12`: the Potency result in test [1], in test [2], in test [3] and in test [4] was “inactive” throughout.
As to `O=C1C=C(Nc2cccc3cccnc23)c2ccccc2C1=O`, the Potency result in test [1], in test [2], in test [3] and in test [4] was “inactive” throughout.
As for `Cc1ccccc1NC(=O)c1sc2nc(-c3cc4ccccc4oc3=O)[nH]c(=O)c2c1C`, the Potency entry in test [1], in test [2] and in test [4] was “inactive” each time. Besides, the outcome in test [3] is “inactive; activator; fitted 0.8492 uM [at 12.7 µM]”.
Take `O=C(NNC(=O)c1ccccc1F)c1cccc(-n2cccc2)c1`: the Potency result in test [1], in test [2], in test [3] and in test [4] was “inactive” each time.
For `NC(=O)C1CCN(C(=O)c2ccc3c(=O)n(Cc4cccc(Br)c4)c(=S)[nH]c3c2)CC1`, the Potency result in test [1] and in test [3] was “inactive” throughout. Also, the activation in test [2] was 7.22% [at 17.1 µM, percent relative to cAMP agonist control]. Besides, the activity change, negative = inhibition in test [4] is -4.35% [at 30.8 µM].
For the molecule `COc1cccc(C(=O)Nc2cccc(C(=O)OCc3cc(=O)n4c(C)csc4n3)c2)c1`, the Potency result in test [1], in test [2], in test [3] and in test [4] was “inactive” throughout.
`COc1ccc(C2C=C(c3ccc(Br)cc3)Nc3nnnn32)c(OC)c1` (centres undefined): the Potency result in test [1], in test [2], in test [3] and in test [4] was “inactive” each time.
As to `COc1ccc(C(=O)CSc2nnc(-c3ccco3)c(-c3ccco3)n2)cc1`, the Potency result in test [1], in test [2], in test [3] and in test [4] was “inactive” in each case.
Consider `Cc1ccc(Cn2ccnc2SCC(=O)Nc2ccc3c(c2)OCO3)cc1`, for which the Potency entry in test [1], in test [2], in test [3] and in test [4] was “inactive” in each case.
